The source of these data is PubChem BioAssay (NCI).

Holding throughout (assay): NCI-60 one-dose screen, 48 h (100 = growth as untreated, 0 = no growth, -100 = all killed)
Common to all, as to details: 10 µM

The subject of assay [1] is NCI-H23 lung.
Assay [2] concerns NCI-H226 lung.
Assay [3] has as its system NCI-H322M lung.
Assay [4] concerns HOP-62 NSCLC.
Assay [5] relates to NCI-H460 lung.
Assay [6] has as its system HOP-92 NSCLC.
Assay [7] has as its system NCI-H522 lung.
Assay [8] concerns A549/ATCC NSCLC.
The test system of assay [9] is 786-0 renal.
Assay [10] concerns COLO 205 colon.

Molecules are shown by their SMILES. Compounds without any hit were thinned out: in the full panel of roughly 83,000, 20% have a hit.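 Growth was measured after 48 h exposure to one concentration of compound in 96-well plates. Values under 10 count as active.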 A number with no mark means an inactive call. The source made the active and inactive calls.

For the compound `O=C(NO)c1ccc(CNC(=O)[C@H]2Cc3c([nH]c4ccccc34)[C@H](c3ccc(Cl)cc3)N2)cc1`, the growth is -50.8% (active) in [1]; 28.2% in assay [2]; 28.5% in assay [3]; 2.45% (active) in assay [4]; 10.3% in assay [5]; -17.1% (active) in assay [6]. Besides, the growth in [7] was -35.2% (active); in assay [8] it was 24.5%; in assay [9], 22.6%; in assay [10], -82.7% (active).
On to `CN1C(=O)N(C)C2SC(N/N=C/c3cccs3)=NC21` (stereo not given), for which the growth was 38.4% in assay [1]; 68.2% in [2]; 69.3% in assay [3]; 37.7% in assay [4]; 13.2% in assay [5]; 55.6% in assay [6]. The growth is -14.6% (active) in assay [7], 44.2% in assay [8], 37.3% in assay [9] and 26.8% in [10].
With `COc1cc(/C=C/C(=O)c2ccc(NC(=O)CN3C(=O)NC(C)(c4ccccc4)C3=O)cc2)cc(OC)c1OC` (stereo not given), the growth in assay [1] was 15.6%; in [2] it was 1.44% (active); in assay [3], 56.5%; in assay [4], 33.3%; in [5] it was 2.48% (active); in assay [6], 85%. For the same compound, the growth in [7] was 32.8%; in [8], 18.5%; in assay [9], 27.5%; in [10], 11.9%.
For `O=C(Nc1ccc(Cl)c([N+](=O)[O-])c1)Nc1ccc(Cl)c([N+](=O)[O-])c1`, the growth in [1] was -14.3% (active); in assay [2], -4.77% (active); in [3] it was 27.7%; in [4] it was 30.5%; in [5] it was 9.48% (active); in assay [6], -34.2% (active). The growth in [7] was 28.1%; in assay [8], 26.1%; in assay [9] it was 10.7%; in assay [10], 2.69% (active).
Take `COc1ccccc1NCc1ccc(CO)n1-c1ccc(C)cc1`: the growth in assay [1] is 94.3%; in assay [2] it was 81.3%; in [3], 100%; in assay [4] it was 88.1%; in [5], 111%; in assay [6], 80.5%. Further, the growth is 93.7% in assay [7], 100% in [8], 104% in assay [9] and 120% in assay [10].
On to `CC(=O)Nc1nc(-c2ccc(N3CCN(C)CC3)c(NS(=O)(=O)c3cccc4c(N(C)C)cccc34)c2)cs1`, for which the growth in [1] was 58.1%; in assay [2], 75.5%; in assay [3], 64.7%; in [4], 69.7%; in [5], 58.9%; in assay [6] it was 50.6%. Besides, the growth was 59.6% in assay [7], 71.3% in [8], 34.4% in assay [9] and 47.4% in assay [10].
For `CCCCSc1nc(Nc2ccc(/C(C)=N/NC(N)=S)cc2)c(C#N)c(-c2ccc(F)cc2)n1`, the growth is 21% in assay [1]; 20.7% in [2]; 53.8% in assay [3]; 22.7% in [4]; 18.4% in [5]; -18.5% (active) in assay [6]. Besides, the growth in [7] is 43.9%; in assay [8] it was 8.95% (active); in assay [9], -20.5% (active); in [10], 47.1%.
As for `Cc1noc2c(Cc3ccccc3)nn(CC(=O)N/N=C/c3ccc(F)cc3)c(=O)c12`, the growth in assay [1] was 78.4%; in [2], 29%; in [3] it was 84.6%; in assay [4] it was 14.7%; in assay [5], 28.9%; in assay [6], -12.7% (active). Also, the growth in [7] is 85.8%; in [8], 45.3%; in [9] it was -2.13% (active); in assay [10], 72.5%.
On to `O=C(NCCCCCCCCCC[P+](c1ccccc1)(c1ccccc1)c1ccccc1)c1ccc(-n2nc(-c3ccccc3O)nc2-c2ccccc2O)cc1`, for which the growth in assay [1] was -66.8% (active); in assay [2], -58.9% (active); in assay [3], -91.1% (active); in assay [4], -64.1% (active); in assay [5], 8.35% (active); in assay [6], -74.9% (active). Besides, the growth is -78.3% (active) in assay [7], -51.9% (active) in assay [8], -64% (active) in assay [9] and -83.1% (active) in assay [10].
For `CCCn1c(=O)c2[nH]c(-c3ccc(OCc4nc5ccc(C#N)cc5[nH]4)cc3)nc2n(CCC)c1=O`, the growth in [1] is 81.5%; in assay [2], 51.2%; in assay [3] it was 76.3%; in assay [4], 77.9%; in assay [5], 66.2%; in assay [6], 78.5%. Also, the growth in assay [7] is 71.1%; in assay [8], 79.9%; in assay [9] it was 72.1%; in assay [10], 94.9%.
As to `COC[C@@H](CC(C)C)N=C1N/C(=C\c2ccc3ncsc3c2)C(=O)N1C`, the growth in [1] was -17.7% (active); in assay [2] it was 11.4%; in [3] it was 9.12% (active); in [4] it was -9.28% (active); in assay [5], 21.2%; in assay [6], 19.1%. In addition, the growth in [7] was -29.6% (active); in assay [8] it was 15.9%; in assay [9], 14.9%; in assay [10], -28.4% (active).
On to `Cc1ccc(/C=C/C(=O)c2ccc(NC(=O)CSc3nnc(-c4c[nH]c5ccccc45)n3-c3ccccc3)cc2)cc1`, for which the growth in assay [1] is 74.3%; in [2], 80.7%; in assay [3], 92.8%; in assay [4], 95.8%; in assay [5], 84.6%; in assay [6], 92%. The growth in assay [7] was 81.7%; in assay [8] it was 95.9%; in assay [9], 109%; in assay [10] it was 102%.
Turning to `O=C(CSc1nnc(-c2c[nH]c3ccccc23)n1-c1ccccc1)c1ccc(Cl)cc1`, the growth in [1] was 40.8%; in assay [2], 17.6%; in [3], 58.7%; in assay [4] it was 47.1%; in assay [5] it was 60.1%; in assay [6], 65%. The growth in assay [7] was 67%; in [8], 37.5%; in assay [9], 44.9%; in assay [10], 42.6%.
For the compound `Nc1nc(Nc2ccccc2)nn1Cc1c(Cl)cccc1Cl`, the growth in assay [1] was 34.1%; in [2] it was 30.4%; in assay [3], 51.8%; in assay [4], 60.6%; in assay [5], 24.8%; in assay [6], -17.4% (active). Moreover, the growth in assay [7] was 21.1%; in assay [8] it was 43.1%; in assay [9] it was 27.8%; in assay [10] it was 33.2%.
Regarding `CC(C)C1=C[C@@]23CC[C@@H]4[C@](C)(CCC[C@]4(C)C(=O)NCc4ccccc4)[C@H]2C[C@@H]1[C@H]1C(=O)CCC(=O)[C@H]13`, the growth is 59% in assay [1]; 40.7% in assay [2]; 93.4% in assay [3]; 94.4% in assay [4]; 84.5% in assay [5]; 68.9% in assay [6]. Moreover, the growth is -12.5% (active) in assay [7], 81.6% in assay [8], 87.2% in [9] and 103% in assay [10].
Consider `O=C(c1ccc(Cl)cc1)C1[C@H](c2ccc(Br)cc2)[C@@H](c2ccccc2)NC12C(=O)Nc1ccccc12` (stereo not given in full), for which the growth is -35.9% (active) in [1]; -72.4% (active) in [2]; 19.9% in assay [3]; -18.9% (active) in assay [4]; -33.8% (active) in assay [5]; -18% (active) in assay [6]. The growth in [7] was -4.55% (active); in assay [8] it was 15%; in assay [9], -4.41% (active); in assay [10], -88.9% (active).
On to `CCOC(=O)C1=C(N)N(c2ccc(C)cc2)C2=C(C(=O)CC(C)(C)C2)C1c1ccccc1OC` (stereo not given), for which the growth was 109% in assay [1]; 99.7% in [2]; 93.4% in assay [3]; 106% in [4]; 111% in assay [5]; 117% in assay [6]. The growth in [7] is 97.6%; in assay [8], 107%; in assay [9], 99.6%; in assay [10], 134%.
Regarding `Nc1nnc(-c2c[nH]c3ccc(F)cc23)c(-c2c[nH]c3ncccc23)n1`, the growth in assay [1] is 86.6%; in [2], 57.9%; in assay [3], 61.1%; in assay [4], 57.4%; in assay [5] it was 50.3%; in assay [6] it was 81.8%. In addition, the growth is 52.7% in [7], 74% in assay [8], 44% in assay [9] and 71.8% in assay [10].
Consider `O=C(CNc1nc(-c2ccccc2)cs1)Nc1ccc(Cl)cc1[N+](=O)[O-]`, for which the growth was -57.3% (active) in [1]; -54.2% (active) in assay [2]; 35.7% in assay [3]; -27.7% (active) in assay [4]; 5.09% (active) in assay [5]; -14.2% (active) in assay [6]. The growth is -82.8% (active) in [7], 12.6% in assay [8], 4.95% (active) in assay [9] and -64.7% (active) in assay [10].
Consider `O=C(Nc1cc(Cl)cc(Cl)c1)Nc1cc(Cl)cc(Cl)c1`, for which the growth in assay [1] is -21.1% (active); in assay [2], -37.8% (active); in [3], -5.15% (active); in assay [4], -30.3% (active); in assay [5], -16.2% (active); in [6], -33.8% (active). The growth in assay [7] is -36.1% (active); in [8] it was 1.01% (active); in [9], -1.4% (active); in assay [10], -98.9% (active).
As to `O=C(c1ccc(-n2c(=O)[nH]c3ccccc3c2=O)cc1)N1CCOCC1`, the growth in assay [1] is 116%; in assay [2], 99.6%; in assay [3], 98.7%; in [4] it was 134%; in [5] it was 109%; in assay [6] it was 99.8%. For the same compound, the growth in [7] is 101%; in [8], 119%; in assay [9], 99.5%; in [10], 110%.
As to `COc1ccccc1[C@H]1C(C(=O)c2ccc(Cl)cc2)C2(N[C@@H]1c1ccccc1)C(=O)Nc1ccccc12` (stereo not given in full), the growth was -55.3% (active) in assay [1]; -53.2% (active) in [2]; 10.3% in assay [3]; -21.9% (active) in [4]; -27.2% (active) in [5]; -21.8% (active) in [6]. In addition, the growth in assay [7] was -27.5% (active); in [8] it was 9.22% (active); in [9], -15% (active); in [10] it was -88.2% (active).
Turning to `COc1ccc(C2NC(=S)NC(C)=C2C(=O)OC(C)C)cc1OC` (stereo not given), the growth was 111% in assay [1]; 94.8% in [2]; 96.8% in [3]; 103% in assay [4]; 114% in assay [5]; 101% in [6]. For the same compound, the growth in assay [7] is 102%; in [8], 114%; in assay [9], 93.2%; in [10] it was 140%.
For the compound `CN1CCN(c2ccc(C(=O)/C=C/c3cc(Br)ccc3F)cc2)CC1`, the growth in assay [1] was 49.4%; in assay [2] it was 61.6%; in assay [3], 93.3%; in assay [4], 77.1%; in assay [5], 67.2%; in assay [6], 31.6%. In addition, the growth in assay [7] is 66.4%; in assay [8], 28.5%; in [9] it was 27.1%; in assay [10], 34.8%.
